Test results: PubChem BioAssay AID1159580 (chemical genetic matrix, 2015)
Screen size: about 5,500 compounds; about 2,000 (36%) were called active. About 18% were inconclusive and are not listed. Cut-off read from the data, not from the text of the source: active = normalized growth mostly below about 0.91 (no sharp cut-off); inconclusive = no clear call, values can overlap the other calls; inactive = mostly above about 0.92. The list shows a part of the results.

Test: chemical genetic growth profiling, strain panel (AID 1159580);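 note: tested at 20 µM; growth read once vehicle control cultures reached saturation at 30 °C; 1 = growth at the plate median or of vehicle wells; lower values mean less growth of the strain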
Conditions: S. cerevisiae deletion strains, growth OD

Measured: normalized growth

C=CC1C2=CCOC(=O)C2=COC1OC1OC(CO)C(O)C(O)C1O (configuration not stated)
inactive: locus YAL021C, strain ccr4, hits give low values 1.02 | locus YAL026C, strain drs2, hits give low values 1.02 | locus YAL030W, strain snc1, hits give low values 1.02 | locus YBL061C, strain skt5, hits give low values 1.01 | locus YBR009C, strain hhf1, hits give low values 1.02 | locus YBR023C, strain chs3, hits give low values 1.01 | locus YBR171W, strain sec66, hits give low values 1.02 | locus YBR231C, strain swc5, hits give low values 1.02 | locus YBR279W, strain paf1, hits give low values 1.01 | locus YCL011C, strain gbp2, hits give low values 1.02 | locus YCL016C, strain dcc1, hits give low values 1.01 | locus YCL061C, strain MRC1, hits give low values 1.02 | locus YCL069W, strain vba3, hits give low values 1.02 | locus YCR088W, strain abp1, hits give low values 1.02 | locus YDL005C, strain med2, hits give low values 1.01 | locus YDL040C, strain nat1, hits give low values 1.02 | locus YDR001C, strain nth1, hits give low values 1.02 | locus YDR069C, strain doa4, hits give low values 1.02 | locus YDR137W, strain rgp1, hits give low values 1.08 | locus YDR159W, strain sac3, hits give low values 1.02 | locus YDR195W, strain ref2 1.01 | locus YDR297W, strain sur2, hits give low values 1.02 | locus YDR334W, strain swr1, hits give low values 1.02 | locus YDR335W, strain msn5, hits give low values 1.02 | locus YDR392W, strain spt3, hits give low values 1.02 | locus YEL003W, strain gim4, hits give low values 1.02 | locus YEL037C, strain rad23, hits give low values 1.02 | locus YEL061C, strain CIN8 (second series), hits give low values 1.03 | locus YER015W, strain faa2, hits give low values 1.01 | locus YER016W, strain bim1, hits give low values 1.02 | locus YER111C, strain swi4, hits give low values 1.01 | locus YER155C, strain BEM2 (second series), hits give low values 1.05 | locus YFR010W, strain ubp6, hits give low values 1.03 | locus YGL167C, strain pmr1, hits give low values 1.02 | locus YGL173C, strain kem1, hits give low values 1.02 | locus YGL227W, strain vid30, hits give low values 1.03 | locus YGL240W, strain doc1, hits give low values 1.02 | locus YGL253W, strain hxk2, hits give low values 1.03 | locus YHR013C, strain ard1, hits give low values 1.04 | locus YHR027C, strain rpn1, hits give low values 1.02 | locus YHR142W, strain chs7, hits give low values 1.04 | locus YJL092W, strain hpr5, hits give low values 1.01 | locus YJL095W, strain BCK1 (second series), hits give low values 1.02 | locus YJL115W, strain asf1, hits give low values 1.03 | locus YJL129C, strain trk1, hits give low values 1.04 | locus YJL154C, strain vps35, hits give low values 1.01 | locus YJL164C, strain tpk1, hits give low values 1.02 | locus YJL166W, strain qcr8, hits give low values 1.02 | locus YJL187C, strain SWE1, hits give low values 1.02 | locus YKL160W, strain elf1, hits give low values 1.01 | locus YKR026C, strain gcn3, hits give low values 1.02 | locus YKR091W, strain srl3, hits give low values 1.02 | locus YLL001W, strain dnm1, hits give low values 1.02 | locus YLL026W, hits give low values 1.01 | locus YLL041C, strain sdh2, hits give low values 1.02 | locus YLR027C, strain aat2, hits give low values 1.01 | locus YLR221C, strain rsa3, hits give low values 1.02 | locus YLR258W, strain gsy2, hits give low values 1.01 | locus YLR262C, strain YPT6 (second series), hits give low values 1.03 | locus YLR320W, strain mms22, hits give low values 1.03 | locus YLR342W, strain FKS1, hits give low values 1 | locus YLR357W, strain rsc2, hits give low values 1 | locus YLR370C, strain arc18, hits give low values 1.03 | locus YLR384C, strain iki3, hits give low values 1.01 | locus YML120C, strain ndi1, hits give low values 1.02 | locus YMR058W, strain fet3, hits give low values 1.02 | locus YMR125W, strain sto1, hits give low values 1.03 | locus YMR129W, hits give low values 1.02 | locus YMR205C, strain PFK2, hits give low values 1.03 | locus YMR231W, strain pep5, hits give low values 1.03 | locus YNL071W, strain lat1, hits give low values 1.02 | locus YNL209W, strain ssb2, hits give low values 1.01 | locus YNL248C, strain rpa49, hits give low values 1.05 | locus YNL322C, strain KRE1 (second series), hits give low values 1.02 | locus YNR049C, strain mso1, hits give low values 1.01 | locus YOR001W, strain rrp6, hits give low values 1.01 | locus YOR070C, strain gyp1, hits give low values 1.02 | locus YOR080W, strain dia2, hits give low values 1.02 | locus YOR083W, strain WHI5, hits give low values 1.01 | locus YOR106W, strain vam3, hits give low values 1.02 | locus YOR265W, strain rbl2, hits give low values 1.01 | locus YOR270C, strain vph1, hits give low values 1.11 | locus YOR290C, strain snf2, hits give low values 1.02 | locus YPL051W, strain arl3, hits give low values 1.01 | locus YPL078C, strain atp4, hits give low values 1.04 | locus YPL106C, strain sse1, hits give low values 1.02 | locus YPL240C, strain hsp82, hits give low values 1
